# Experimental data taken from the supplement of paper PMC8728848.
# This excerpt belongs to a sample that is enriched for the strongest signals.
# Experiments:
# Assay in all cases: glycan array binding signal (z-score within array); higher = stronger binding
# Kdn(a2-3)Gal(b1-4)GlcNAc = details: glycan notation: IUPAC condensed, linker removed
# Outline: (§1)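 Columns mapping to the same glycan were averaged after glycan names were converted to IUPAC-condensed notation. The data come from 3228 arrays in the Consortium for Functional Glycomics database, limited to those with an available protein sequence. Binding is reported as a within-array Z-score averaged across arrays of one protein sequence and across linkers.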
# [1] = system: Kdn(a2-3)Gal(b1-4)[Fuc(a1-3)]GlcNAc; details: glycan notation: IUPAC condensed, linker removed
# Outline: as §1
# Kdn(a2-6)Gal(b1-4)GlcNAc = details: glycan notation: IUPAC condensed, linker removed
# Outline: as §1
# [2] = system: Man(a1-2)Man(a1-2)Man(a1-3)Man; details: glycan notation: IUPAC condensed, linker removed
# Outline: as §1
# [3] = system: Man(a1-2)Man(a1-6)[Man(a1-3)]Man(a1-6)[Man(a1-2)Man(a1-2)Man(a1-3)]Man; details: glycan notation: IUPAC condensed, linker removed
# Outline: as §1
# [4] = system: Man(a1-2)Man(a1-2)Man(a1-3)[Man(a1-2)Man(a1-3)[Man(a1-2)Man(a1-6)]Man(a1-6)]Man(b1-4)GlcNAc(b1-4)GlcNAc; details: glycan notation: IUPAC condensed, linker removed
# Outline: as §1
# [5] = system: Man(a1-2)Man(a1-3)[Man(a1-2)Man(a1-6)]Man(a1-6)[Man(a1-3)[Man(a1-6)]Man(a1-6)]Man(b1-4)GlcNAc(b1-4)GlcNAc; details: glycan notation: IUPAC condensed, linker removed
# Outline: as §1
# [6] = system: Man(a1-2)Man(a1-2)Man(a1-3)[Man(a1-2)Man(a1-6)[Man(a1-3)]Man(a1-6)]Man(b1-4)GlcNAc(b1-4)GlcNAc; details: glycan notation: IUPAC condensed, linker removed; mutation: D138V, E140I
# Outline: as §1
# Man(a1-3)[Man(a1-6)]Man = details: glycan notation: IUPAC condensed, linker removed
# Outline: as §1
# [7] = system: Man(a1-2)Man(a1-3)[Man(a1-2)Man(a1-6)]Man(a1-6)[Man(a1-2)Man(a1-2)Man(a1-3)]Man(b1-4)GlcNAc(b1-4)GlcNAc; details: glycan notation: IUPAC condensed, linker removed
# Outline: as §1
# [8] = system: Man(a1-3)[Man(a1-6)]Man(a1-6)[Man(a1-2)Man(a1-3)]Man(b1-4)GlcNAc(b1-4)GlcNAc; details: glycan notation: IUPAC condensed, linker removed
# Outline: as §1
# Man(a1-2)Man(a1-3)Man = details: glycan notation: IUPAC condensed, linker removed
# Outline: as §1
# [9] = system: Man(a1-2)Man(a1-3)[Man(a1-2)Man(a1-6)]Man; details: glycan notation: IUPAC condensed, linker removed
# Outline: as §1
# [10] = system: Man(a1-3)[Man(a1-6)]Man(a1-6)[Man(a1-3)]Man; details: glycan notation: IUPAC condensed, linker removed
# Outline: as §1
# [11] = system: Man(a1-3)[Man(a1-6)]Man(b1-4)GlcNAc(b1-4)[Fuc(a1-6)]GlcNAc; details: glycan notation: IUPAC condensed, linker removed
# Outline: as §1
# [12] = system: Man(a1-3)[Man(a1-6)]Man(a1-6)[Man(a1-3)]Man(b1-4)GlcNAc(b1-4)GlcNAc; details: glycan notation: IUPAC condensed, linker removed
# Outline: as §1
# [13] = system: Man(a1-2)Man(a1-2)Man(a1-6)[Man(a1-3)]Man; details: glycan notation: IUPAC condensed, linker removed
# Outline: as §1
# [14] = system: Man(a1-2)Man(a1-3)[Man(a1-2)Man(a1-6)]Man(a1-6)[Man(a1-2)Man(a1-2)Man(a1-3)]Man; details: glycan notation: IUPAC condensed, linker removed
# Outline: as §1
# [15] = system: Man(a1-2)Man(a1-3)[Man(a1-6)]Man(a1-6)[Man(a1-2)Man(a1-3)]Man(b1-4)GlcNAc(b1-4)GlcNAc; details: glycan notation: IUPAC condensed, linker removed
# Outline: as §1
# [16] = system: Man(a1-2)Man(a1-6)[Man(a1-3)]Man(a1-6)[Man(a1-2)Man(a1-2)Man(a1-3)]Man(b1-4)GlcNAc(b1-4)GlcNAc; details: glycan notation: IUPAC condensed, linker removed
# Outline: as §1
# Sequence of C3b (Homo sapiens), P01024 (P01024 23-667): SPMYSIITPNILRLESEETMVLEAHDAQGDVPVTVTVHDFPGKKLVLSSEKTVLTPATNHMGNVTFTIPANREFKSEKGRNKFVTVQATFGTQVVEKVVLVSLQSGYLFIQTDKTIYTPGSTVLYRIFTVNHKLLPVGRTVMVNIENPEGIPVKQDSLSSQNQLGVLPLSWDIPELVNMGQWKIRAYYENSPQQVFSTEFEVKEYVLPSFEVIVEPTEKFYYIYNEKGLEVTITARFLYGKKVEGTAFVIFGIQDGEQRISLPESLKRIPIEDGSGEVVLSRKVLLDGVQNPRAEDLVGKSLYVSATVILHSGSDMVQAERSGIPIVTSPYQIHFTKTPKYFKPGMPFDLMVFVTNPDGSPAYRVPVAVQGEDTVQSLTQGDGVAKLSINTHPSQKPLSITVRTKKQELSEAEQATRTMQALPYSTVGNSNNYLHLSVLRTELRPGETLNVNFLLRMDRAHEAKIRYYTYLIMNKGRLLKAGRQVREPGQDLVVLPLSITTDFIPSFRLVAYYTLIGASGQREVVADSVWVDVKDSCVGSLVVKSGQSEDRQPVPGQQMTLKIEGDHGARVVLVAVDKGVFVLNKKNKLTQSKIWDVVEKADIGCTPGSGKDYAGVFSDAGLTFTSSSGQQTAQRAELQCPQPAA
# Sequence of Avaren (Actinomycete K97) (chain, as listed by the source): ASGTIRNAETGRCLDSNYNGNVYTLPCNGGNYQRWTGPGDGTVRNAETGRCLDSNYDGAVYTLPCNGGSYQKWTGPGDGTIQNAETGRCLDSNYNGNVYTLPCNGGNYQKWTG
# Sequence of Neurocan (Homo sapiens), O14594 (O14594 other isoform, or with tags, fused parts or gaps): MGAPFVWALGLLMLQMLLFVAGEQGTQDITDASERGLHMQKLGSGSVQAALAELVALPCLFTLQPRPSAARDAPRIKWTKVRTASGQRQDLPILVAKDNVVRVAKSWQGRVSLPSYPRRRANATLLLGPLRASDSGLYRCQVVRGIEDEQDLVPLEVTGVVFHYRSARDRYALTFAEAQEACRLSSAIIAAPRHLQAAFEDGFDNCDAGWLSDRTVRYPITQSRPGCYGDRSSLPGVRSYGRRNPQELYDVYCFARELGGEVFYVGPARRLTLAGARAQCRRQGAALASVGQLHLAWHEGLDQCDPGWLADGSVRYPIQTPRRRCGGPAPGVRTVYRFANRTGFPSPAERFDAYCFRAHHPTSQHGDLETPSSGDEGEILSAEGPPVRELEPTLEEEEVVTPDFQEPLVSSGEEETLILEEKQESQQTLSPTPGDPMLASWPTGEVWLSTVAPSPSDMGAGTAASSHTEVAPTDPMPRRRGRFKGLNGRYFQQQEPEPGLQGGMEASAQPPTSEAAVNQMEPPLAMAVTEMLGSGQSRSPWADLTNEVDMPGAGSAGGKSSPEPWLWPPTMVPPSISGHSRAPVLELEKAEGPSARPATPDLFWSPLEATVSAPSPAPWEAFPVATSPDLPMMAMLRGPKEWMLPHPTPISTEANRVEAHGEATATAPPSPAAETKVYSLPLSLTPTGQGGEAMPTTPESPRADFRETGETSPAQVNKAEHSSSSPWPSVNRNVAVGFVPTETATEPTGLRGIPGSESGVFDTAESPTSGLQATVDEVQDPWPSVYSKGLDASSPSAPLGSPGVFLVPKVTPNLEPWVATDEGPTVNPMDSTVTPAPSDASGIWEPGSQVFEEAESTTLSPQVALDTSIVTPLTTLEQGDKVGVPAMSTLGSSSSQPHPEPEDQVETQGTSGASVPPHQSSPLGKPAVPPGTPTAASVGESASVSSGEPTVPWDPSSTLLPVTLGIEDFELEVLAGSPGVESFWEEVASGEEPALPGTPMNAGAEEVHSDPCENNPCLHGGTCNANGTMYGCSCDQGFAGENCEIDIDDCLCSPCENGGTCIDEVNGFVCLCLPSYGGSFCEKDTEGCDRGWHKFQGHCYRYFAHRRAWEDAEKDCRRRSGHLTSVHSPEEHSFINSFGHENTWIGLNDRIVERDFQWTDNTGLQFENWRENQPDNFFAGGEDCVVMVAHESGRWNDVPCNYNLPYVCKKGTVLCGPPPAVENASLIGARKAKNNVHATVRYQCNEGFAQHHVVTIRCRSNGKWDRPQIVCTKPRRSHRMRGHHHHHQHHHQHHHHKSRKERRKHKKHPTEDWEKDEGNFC
# Sequence of CHI3L1 (Homo sapiens), P36222 (P36222 whole entry): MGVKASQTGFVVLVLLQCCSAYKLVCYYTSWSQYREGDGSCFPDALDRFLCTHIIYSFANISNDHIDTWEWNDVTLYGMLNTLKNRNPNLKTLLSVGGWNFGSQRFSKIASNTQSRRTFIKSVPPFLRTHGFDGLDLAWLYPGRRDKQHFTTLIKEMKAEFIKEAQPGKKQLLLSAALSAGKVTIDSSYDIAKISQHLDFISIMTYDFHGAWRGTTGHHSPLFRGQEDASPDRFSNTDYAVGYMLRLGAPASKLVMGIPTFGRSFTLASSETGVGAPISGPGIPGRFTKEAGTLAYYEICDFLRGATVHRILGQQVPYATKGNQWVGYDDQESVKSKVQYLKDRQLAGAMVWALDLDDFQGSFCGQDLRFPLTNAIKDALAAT
# Sequence of SRLC (Mus musculus), Q8VIF6 (Q8VIF6 other isoform, or with tags, fused parts or gaps): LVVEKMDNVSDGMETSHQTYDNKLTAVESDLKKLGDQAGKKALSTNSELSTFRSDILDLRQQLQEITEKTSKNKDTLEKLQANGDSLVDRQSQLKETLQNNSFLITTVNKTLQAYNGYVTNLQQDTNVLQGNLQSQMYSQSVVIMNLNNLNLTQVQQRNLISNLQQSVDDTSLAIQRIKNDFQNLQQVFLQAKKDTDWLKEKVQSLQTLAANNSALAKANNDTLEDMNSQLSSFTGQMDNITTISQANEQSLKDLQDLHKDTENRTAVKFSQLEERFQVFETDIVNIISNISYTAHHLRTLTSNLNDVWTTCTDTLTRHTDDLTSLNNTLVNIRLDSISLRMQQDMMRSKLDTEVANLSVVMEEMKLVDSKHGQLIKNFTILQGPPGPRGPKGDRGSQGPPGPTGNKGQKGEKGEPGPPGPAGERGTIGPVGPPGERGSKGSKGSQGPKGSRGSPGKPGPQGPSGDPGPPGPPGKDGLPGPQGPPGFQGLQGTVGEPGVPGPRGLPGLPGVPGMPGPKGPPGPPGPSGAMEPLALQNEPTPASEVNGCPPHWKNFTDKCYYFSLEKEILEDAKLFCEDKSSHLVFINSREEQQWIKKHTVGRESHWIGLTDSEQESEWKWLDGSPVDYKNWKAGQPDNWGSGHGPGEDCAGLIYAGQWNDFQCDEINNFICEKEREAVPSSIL
# Sequence of Aggrecan (Rattus norvegicus), NP_071526 (chain, as listed by the source): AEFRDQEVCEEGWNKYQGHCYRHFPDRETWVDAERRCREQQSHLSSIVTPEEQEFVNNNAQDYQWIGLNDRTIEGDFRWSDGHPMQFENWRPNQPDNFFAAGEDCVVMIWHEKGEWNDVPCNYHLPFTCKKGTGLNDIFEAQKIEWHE
# Sequence of CHT (Homo sapiens) (chain, as listed by the source): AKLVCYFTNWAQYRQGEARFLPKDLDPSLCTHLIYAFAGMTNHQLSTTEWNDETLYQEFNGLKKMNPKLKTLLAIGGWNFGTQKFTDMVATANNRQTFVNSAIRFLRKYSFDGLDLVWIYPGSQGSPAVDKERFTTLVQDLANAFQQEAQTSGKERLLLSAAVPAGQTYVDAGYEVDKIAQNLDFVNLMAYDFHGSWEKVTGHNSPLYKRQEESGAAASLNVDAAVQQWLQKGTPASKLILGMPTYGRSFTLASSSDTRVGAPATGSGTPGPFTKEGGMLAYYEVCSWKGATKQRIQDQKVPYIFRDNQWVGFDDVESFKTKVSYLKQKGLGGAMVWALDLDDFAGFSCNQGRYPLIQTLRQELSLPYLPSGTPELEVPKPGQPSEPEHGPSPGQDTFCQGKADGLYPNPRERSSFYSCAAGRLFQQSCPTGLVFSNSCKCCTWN
# Sequence of 6RG (Lolium perenne), B9U140 (B9U140 entry or part of it): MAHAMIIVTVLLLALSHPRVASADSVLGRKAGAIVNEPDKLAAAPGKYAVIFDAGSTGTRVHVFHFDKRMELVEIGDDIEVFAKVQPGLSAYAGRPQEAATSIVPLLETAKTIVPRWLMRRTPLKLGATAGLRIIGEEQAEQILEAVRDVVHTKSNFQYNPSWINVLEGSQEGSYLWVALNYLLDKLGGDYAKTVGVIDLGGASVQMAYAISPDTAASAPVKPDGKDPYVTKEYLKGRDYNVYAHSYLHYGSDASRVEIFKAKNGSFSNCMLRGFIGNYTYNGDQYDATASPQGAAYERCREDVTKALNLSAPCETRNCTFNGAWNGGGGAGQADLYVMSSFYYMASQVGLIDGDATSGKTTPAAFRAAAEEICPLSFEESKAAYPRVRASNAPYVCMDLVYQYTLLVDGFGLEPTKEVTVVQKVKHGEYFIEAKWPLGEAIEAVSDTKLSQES
# Sequence of PILRa (Mus musculus), Q2YSF3 (Q2YSF3 entry or part of it): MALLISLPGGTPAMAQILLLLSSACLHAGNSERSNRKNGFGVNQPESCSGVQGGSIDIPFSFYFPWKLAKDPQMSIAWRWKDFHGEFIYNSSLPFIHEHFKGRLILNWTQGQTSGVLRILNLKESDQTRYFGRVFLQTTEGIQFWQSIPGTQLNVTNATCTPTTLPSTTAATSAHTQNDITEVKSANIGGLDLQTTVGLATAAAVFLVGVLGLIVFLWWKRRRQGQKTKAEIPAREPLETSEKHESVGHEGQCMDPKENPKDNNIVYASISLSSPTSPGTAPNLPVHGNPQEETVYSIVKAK
# Sequence of PILRb (Mus musculus), Q2YSF2 (Q2YSF2 entry or part of it): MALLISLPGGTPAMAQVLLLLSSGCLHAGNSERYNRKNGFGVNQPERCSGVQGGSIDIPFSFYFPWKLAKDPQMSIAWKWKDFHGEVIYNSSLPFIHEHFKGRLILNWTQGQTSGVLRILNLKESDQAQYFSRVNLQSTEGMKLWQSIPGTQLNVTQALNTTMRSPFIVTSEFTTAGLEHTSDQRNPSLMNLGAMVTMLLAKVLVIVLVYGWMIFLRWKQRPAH
substance,measurement,setting,value
"CHI3L1 (Homo sapiens), P36222",glycan array binding signal (z-score),Kdn(a2-3)Gal(b1-4)GlcNAc,-0.144
same,glycan array binding signal (z-score),[1],0.381
"PILRa (Mus musculus), Q2YSF3",glycan array binding signal (z-score),Kdn(a2-6)Gal(b1-4)GlcNAc,-0.059
"C3b (Homo sapiens), P01024",glycan array binding signal (z-score),Kdn(a2-3)Gal(b1-4)GlcNAc,-0.561
same,glycan array binding signal (z-score),[2],0.007
same,glycan array binding signal (z-score),[3],-0.764
"SRLC (Mus musculus), Q8VIF6",glycan array binding signal (z-score),[2],-0.206
same,glycan array binding signal (z-score),[4],-0.241
"HARE (Homo sapiens), Q8WWQ8",glycan array binding signal (z-score),[5],2.39
CHT (Homo sapiens),glycan array binding signal (z-score),[6],-0.189
same,glycan array binding signal (z-score),"Man(a1-3)[Man(a1-6)]Man; mutation: D138V, E140I",-0.149
"Aggrecan (Rattus norvegicus), NP_071526",glycan array binding signal (z-score),[7],0.607
same,glycan array binding signal (z-score),[8],1.14
"Siglec-8 (Homo sapiens), Q9NYZ4",glycan array binding signal (z-score),Man(a1-2)Man(a1-3)Man,-0.003
same,glycan array binding signal (z-score),[9],-0.204
same,glycan array binding signal (z-score),[10],0.131
same,glycan array binding signal (z-score),[10]; mutation: R125K,-0.227
same,glycan array binding signal (z-score),[11],-0.07
"6RG (Lolium perenne), B9U140",glycan array binding signal (z-score),[9],-0.266
same,glycan array binding signal (z-score),[12],-0.359
Avaren (Actinomycete K97),glycan array binding signal (z-score),[2],2.52
same,glycan array binding signal (z-score),[13],14.7
same,glycan array binding signal (z-score),[7],1.26
same,glycan array binding signal (z-score),[14],11.2
same,glycan array binding signal (z-score),[9],3.5
same,glycan array binding signal (z-score),[15],1.08
same,glycan array binding signal (z-score),[16],13.4
same,glycan array binding signal (z-score),[3],6.02
same,glycan array binding signal (z-score),[8],-0.014
same,glycan array binding signal (z-score),[12],-0.113
same,glycan array binding signal (z-score),Man(a1-3)[Man(a1-6)]Man,-0.106
"Neurocan (Homo sapiens), O14594",glycan array binding signal (z-score),[9],-0.053
same,glycan array binding signal (z-score),[10],-0.722
"PILRb (Mus musculus), Q2YSF2",glycan array binding signal (z-score),[1],0.391
